The record followed here is PubChem BioAssay AID540317 (National Center for Advancing Translational Sciences (NCATS), 2011).

In all, about 390,000 compounds went through this assay and about 2,200 (0.56%) were called active. Inconclusive results (about 3%) are left out. Calls come from the whole dose curve; as a rule, active = well fitted inhibition curve with a large enough effect; inconclusive = small, poorly fitted or top-dose-only effect; inactive = no such curve, though single readings can be large or run the other way. What follows is part of a selection rich in actives, with near analogues and random picks from the rest. Entries that show only a call come without a potency.
Potency is the fitted concentration of half-maximal effect.

In the experiment the target is Chromobox protein homolog 1 (Homo sapiens) (UniProt P83916). Description: HTS for Inhibitors of HP1-beta Chromodomain Interactions with Methylated Histone Tails. Note: nearly all actives have a fitted effect of over 70% in size. To be noted: AlphaScreen HP1-beta / biotin-H3K9me3 peptide binding; series mostly up to 114 µM. A digest of the protocol: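 Compound inhibition of the preformed complex between 50 nM HP1-beta and 50 nM biotinylated H3K9me3 peptide was read by AlphaScreen. Buffer was PBS pH 7.4 with 0.01% Tween-20. Incubations ran 30 min at room temperature, with 10 ug/mL donor/acceptor beads.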
Sequence of Chromobox protein homolog 1 (Homo sapiens) (P83916 whole entry, looked up): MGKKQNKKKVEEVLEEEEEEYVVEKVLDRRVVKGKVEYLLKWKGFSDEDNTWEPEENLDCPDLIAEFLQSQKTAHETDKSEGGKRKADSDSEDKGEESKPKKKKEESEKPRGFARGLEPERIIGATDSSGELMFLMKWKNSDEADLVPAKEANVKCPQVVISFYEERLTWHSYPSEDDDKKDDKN
For `O=C(CN1CCN(c2ccc(O)cc2)CC1)Nc1ccc(-c2ccccc2)cc1`, the Potency was 79.4 µM (active).
The result for `COc1ccc(Cl)cc1NC(=O)CSc1nc(-c2cccs2)cc(C(F)(F)F)n1` reads “inactive”.
For the compound `COc1cccc(-c2nc(CS(=O)(=O)CC(=O)N3CCN(c4cc(C)ccc4C)CC3)c(C)o2)c1`, the Potency result was “inactive”.
The result for `Oc1ccc2ccccc2c1N=Nc1nccs1` reads 6.31 µM (active); that for `Cc1cc(C)cc(NS(=O)(=O)c2ccc3[nH]cc(C(=O)N4CCCCC4)c(=O)c3c2)c1`, “inactive”; that for `COc1ccc(-c2nnc(SCC(=O)Nc3ccc(C(C)C)cc3)nc2-c2ccc(OC)c(OC)c2)cc1OC`, “inactive”.
The entry for `Cc1c(-c2nsc(NC(=O)c3cccc(Cl)c3)n2)nnn1-c1ccccc1C(F)(F)F` is “inactive”.
As for `O=C(CSc1nc(-c2cccc(F)c2)[nH]c1-c1ccccc1)Nc1ccc2c(c1)OCO2`, the Potency entry is “inactive”.
The entry for `CCC(C)N1C(=O)S/C(=C/c2ccc(Sc3nc4ccccc4[nH]3)o2)C1=O` (stereo unspecified) is “inactive”; for `CCOC(=O)C1=C(CC)Nc2ccccc2N=C1N` it is “inactive”.
With `Cc1ccc(CSCC2Nc3ccc(C(=O)N4CCN(c5ccc(F)cc5)CC4)cc3NC2=O)cc1` (stereo unspecified), the Potency is 20 µM (active).
As for `Cc1sc2nc(CC(N)=O)[nH]c(=O)c2c1-c1ccccc1`, the Potency result is “inactive”.
The result for `COc1ccc(N2CCN(c3cc(C)nc4nncn34)CC2)cc1` reads “inactive”; that for `COc1ccc(S(=O)(=O)NNC(=O)Nc2ccc(C)cc2)c(OC)c1`, “inactive”.
For the compound `Cc1ccccc1C(=O)N(Cc1ccc(N(C)C)cc1)CC1CCCO1` (stereo unspecified), the Potency entry is “inactive”.
The result for `COc1ccc(Cc2nnc(SCC(=O)c3cccc([N+](=O)[O-])c3)n2C)cc1` reads “inactive”; that for `CCN1/C(=C\c2ccc3ccccc3[n+]2CC)Sc2cc(C)ccc21`, “inactive”.
The entry for `CN(Cc1ccccc1)C(=O)c1cn(C)c2ccc(S(=O)(=O)N(C)C3CCCCC3)cc2c1=O` is “inactive”; for `Cc1ccccc1C(=O)Nc1ccc(N2CCCCCC2)cc1` it is 35.5 µM (active); for `CCOC(=O)c1c(NC(=O)c2cc(-c3ccc(Cl)cc3)on2)sc2c1CCCC2` it is “inactive”.
`CCn1c2ccccc2c2nnc(N3CCN(c4cc(C)ccc4C)CC3)nc21`: the Potency result was “inactive”.
The result for `CCOc1cccc2c1N[C@@H](c1ccc(C(=O)O)cc1)[C@H]1CC=C[C@@H]21` reads 35.5 µM (active).
The entry for `Fc1ccc(CSc2nc(NCc3ccccc3)c3ccccc3n2)cc1` is “inactive”; for `O=C(CN1CCN(c2cccc(Cl)c2)CC1)Nc1ccc(S(=O)(=O)N2CCOCC2)cc1` it is “inactive”; for `Oc1ccc(CNc2ccccc2O)cc1` it is 50.1 µM (active).
Turning to `COc1ccc(S(=O)(=O)Nc2cc3c(C(=O)OC(C)C)c(C)oc3c3ccccc23)cc1`, the Potency entry is “inactive”.
Take `COc1cccc(Nc2nc3ccccc3c3nncn23)c1`: the Potency entry is “inactive”.
Consider `CCOc1ccccc1NC(=O)Cn1c2ncccc2c(=O)n1-c1ccc(C)c(C)c1`, for which the Potency result is “inactive”.
The entry for `COC(=O)c1ccc(/C=N/N2C(C)CCCC2C)cc1` (stereo unspecified) is “inactive”; for `S=C(Nc1ccc(Cl)cc1Cl)N1CCCC1` it is “inactive”; for `CCOc1ccc(-n2c(N)c(C(=O)NCC3CCCO3)sc2=S)cc1` (stereo unspecified) it is 17.8 µM (active).
As to `CN(C)c1ccc(C(CC(=O)O)C(=O)O)cc1` (stereo unspecified), the Potency entry is “inactive”.
Turning to `O=C1CC(c2ccccc2)CC2=C1C(c1ccco1)n1nc(C(F)(F)F)nc1N2` (stereo unspecified), the Potency result was “inactive”.
For the compound `CC(=O)Nc1ccc(S(=O)(=O)N2CCN(c3ccccc3)CC2)cc1`, the Potency result was “inactive”.
The entry for `Cc1oc2ccc(O)c(CN3CCCCC3)c2c1C(=O)Nc1cccc(C(F)(F)F)c1` is “inactive”; for `Cc1cccc(-n2c(N)c(C(=O)N3CCN(C)CC3)sc2=S)c1` it is 7.94 µM (active); for `Cc1ccccc1CNC(=O)c1cccc(NC(=O)c2nsc3ccccc23)c1` it is “inactive”.
In the case of `COc1ccc(Br)cc1C1C2C=CCC(C)C2C(=O)N1Cc1ccccc1` (stereo unspecified), the Potency entry is “inactive”.
For the compound `COc1cccc(NC(=O)N2CCN(C(=O)c3nsc4ccccc34)CC2)c1`, the Potency result was “inactive”.
With `Brc1nc2ncnc(NCc3ccco3)c2[nH]1`, the Potency result is “inactive”.
Consider `OCC(CO)(CO)NCc1ccc(-c2ccccc2)cc1`, for which the Potency entry is “inactive”.
The result for `O=S(=O)(NCCS(=O)(=O)N1CCN(c2ccccc2)CC1)c1ccc(Cl)cc1` reads “inactive”; that for `COc1ccc(N2CCN(Cc3ccc(Br)s3)CC2)cc1`, 17.8 µM (active); that for `COc1ccc(S(=O)(=O)NCC(c2ccc(N(C)C)cc2)N2CCCC2)cc1` (stereo unspecified), “inactive”.
The entry for `COc1cc(NC(=O)c2nn(-c3ccc(C)cc3)c(=O)c3c2c2ccccc2n3C)cc(OC)c1OC` is “inactive”; for `O=C1C2C(c3ccccc3)CC=CC2C(c2ccoc2)N1Cc1ccccc1` (stereo unspecified) it is “inactive”; for `COc1cc(/C=N/Nc2ccc(C)cc2)cc(Br)c1O` it is 79.4 µM (active).
Turning to `CC(C)(C)C1C/C(=C/c2ccco2)C(=O)/C(=C/c2ccco2)C1` (stereo unspecified), the Potency was 39.8 µM (active).
The result for `Nc1ncc(S(=O)(=O)Nc2ccc(OC(F)(F)F)cc2)cn1` reads “inactive”; that for `COc1ccc(Cl)cc1NC(=O)c1sc2nc3c(cc2c1N)CN(C)CC3`, “inactive”.
Take `CC(C)C(=O)Nc1nc2c(s1)CC(C(C)(C)C)CC2` (stereo unspecified): the Potency result is “inactive”.
Take `Cc1ccc(Cl)cc1NC(=O)CCS(=O)(=O)c1ccc(Br)s1`: the Potency result was “inactive”.
In the case of `Cc1ccc(-c2nc3ccccn3c2Nc2ccc(F)cc2)o1`, the Potency result is “inactive”.
The result for `Cc1ccc(NC2=NC(c3ccccc3)n3c(nc(C)cc3=O)N2)cc1` (stereo unspecified) reads “inactive”.
For the compound `CCc1cccc(C)c1Nc1c(-c2ccc(N(C)C)cc2)nc2ncccn12`, the Potency was 17.8 µM (active).
The result for `CCN(CC)S(=O)(=O)c1cccc(NC(=O)c2ccc(S(=O)(=O)N3CCCC3)cc2)c1` reads “inactive”.
Take `COc1ccc(-c2noc(-c3ccc(N4CCN(c5ccccc5)CC4)c([N+](=O)[O-])c3)n2)cc1OC`: the Potency entry was “inactive”.
The entry for `CCOC(=O)C1Nc2ccc(C(F)(F)F)cc2C2C=CCC12` (stereo unspecified) is “inactive”; for `COC(=O)/C=C\C(=O)Nc1cccc([N+](=O)[O-])c1` it is 10 µM (active).
Consider `Cc1cccc(C)c1-n1ncc(C(=O)NCCCN2CCCCC2)c1C1CCN(C(=O)OC(C)(C)C)CC1`, for which the Potency result is “inactive”.
The result for `O=C(O)C1CC=CC2CCN(C3CCCCC3)C(=O)C21` (stereo unspecified) reads “inactive”; that for `O=C(O)c1ccccc1N=N/C(=N/Nc1cc(S(=O)(=O)O)ccc1O)c1ccccc1`, 10 µM (active); that for `O=C(CN1CCCCCC1)Nc1ccc(Br)cc1Br`, “inactive”.
The result for `O=C(NCc1ccccn1)[C@]1(C(F)(F)F)C[C@H](CCc2ccccc2)CCCO1` reads “inactive”; that for `CCCN1CCC(=O)N(C(CSc2ccc(C)cc2)Cc2ccccc2)CC1` (stereo unspecified), “inactive”.
The entry for `Cc1ccc(Cl)cc1NC(=O)/C(C#N)=C\c1cn(Cc2ccc(F)cc2)c2ccccc12` is “inactive”.
`CCCSc1ncc(Cl)c(C(=O)Nc2c(C(=O)Nc3ccccc3)oc3ccccc23)n1`: the Potency entry was “inactive”.
In the case of `COc1cccc(-c2nc(S(=O)(=O)c3ccc(C)cc3)c(NCc3ccccc3)o2)c1`, the Potency result is “inactive”.
The entry for `Cc1cc(C)cc(NC(=O)CSc2nc3nccnc3c(=O)n2CCc2c[nH]c3ccccc23)c1` is “inactive”; for `COc1cccc(-c2n[nH]c3c2C(c2cccc(O)c2)N(C)C3=O)c1` (stereo unspecified) it is “inactive”; for `COc1ccc(Br)cc1/C=N/Nc1ccc(S(=O)(=O)Nc2ccccc2C(=O)O)cc1[N+](=O)[O-]` it is 22.4 µM (active).
The result for `O=c1cc(-c2ccccc2)n2c(SCc3ccccc3)nnc2[nH]1` reads “inactive”.
On to `CCOc1ccc(N2CC(C)Cn3c2nc2c3c(=O)n(Cc3c(F)cccc3Cl)c(=O)n2C)cc1` (stereo unspecified), for which the Potency entry is “inactive”.
Consider `O=C(c1ccc2c(=O)n(Cc3ccco3)c(=S)[nH]c2c1)N1CCCC1`, for which the Potency entry was “inactive”.
The entry for `Cc1ccc(SCC(CC(C)C)N2CCN(CCc3ccccc3)CCC2=O)cc1` (stereo unspecified) is “inactive”.
As for `Cc1c(Cl)cccc1NC(=O)C(=O)NCCc1csc2nc(-c3ccccc3F)nn12`, the Potency result was “inactive”.
On to `COc1cccc(CNC(=O)c2ccc3c(c2)sc2nc(-c4cccc(OC)c4)cn23)c1`, for which the Potency entry was “inactive”.
The result for `CCOC(=O)c1cc2c(=O)n3ccccc3nc2n(CC2CCCO2)c1=NC(=O)c1ccccc1F` (stereo unspecified) reads “inactive”; that for `C=CC(=O)Nc1ccc(Nc2ccnc(Nc3ccc(N4CCN(C)CC4)cc3)n2)cc1`, 44.7 µM (active); that for `CCOc1cccc(CC(=O)N2CCc3c([nH]c4ccccc34)C2c2ccc(F)cc2)c1OCC` (stereo unspecified), “inactive”.
The result for `CC(=O)OCC(NC(=O)C(Cc1ccccc1)NC(=O)OC(C)(C)C)C1OC(n2ccc(=O)[nH]c2=O)C(OC(C)=O)C1OC(C)=O` (stereo unspecified) reads “inactive”.
The figure for `Cc1cc([N+](=O)[O-])c(NC2CCCCC2)c([N+](=O)[O-])c1` is 15.8 µM (active); for `COc1ccc(-c2nc(SCC(=O)N3CCCCC3C)n[nH]2)cc1` (stereo unspecified) it is “inactive”; for `COc1cc(/C=C/C(=O)O)cc(S(=O)(=O)Nc2ccccc2C(=O)NCCc2ccccc2)c1OC` it is “inactive”.
Take `CC1(C)CCc2cc(S(=O)(=O)N3CCN(c4nc(-c5cccs5)nc5ccccc45)CC3)ccc2O1`: the Potency entry is “inactive”.
In the case of `O=S(=O)(c1ccccc1)c1nc(-c2ccc(Cl)cc2Cl)oc1N1CCCCC1`, the Potency entry is “inactive”.
The result for `Cc1nn(C)cc1/C=C1\CCC/C(=C\c2cn(C)nc2C)C1=O` reads “inactive”; that for `CCn1c2c(c(=O)n3ncc(C(=O)N4CCN(c5ccccc5)CC4)c13)CN(Cc1ccc(OC)cc1)CC2`, “inactive”.
With `CCN1CCN(c2ccc([N+](=O)[O-])cc2C(=O)c2ccc(Cl)cc2)CC1`, the Potency result was “inactive”.
The entry for `CC1(C)N=C(SCc2ccccc2Cl)c2ccccc2N1` is “inactive”; for `O=C(CN1CCCCCC1)Nc1ccc(Br)cc1[N+](=O)[O-]` it is 50.1 µM (active).
On to `Cc1ccc(-c2cn3c(n2)sc2cc(C(=O)NCCCc4ccccc4)ccc23)cc1`, for which the Potency entry was “inactive”.
The result for `COc1ccccc1CNC(=O)C(=O)NCC(c1ccco1)S(=O)(=O)c1ccc(F)cc1` (stereo unspecified) reads “inactive”; that for `CC(Sc1oc(-c2ccco2)nc1S(=O)(=O)c1ccc(Br)cc1)c1ccccc1` (stereo unspecified), “inactive”.
On to `Cc1ccc(NN=Nc2nc3c([nH]2)c(=O)n(C)c(=O)n3C)cc1`, for which the Potency was 35.5 µM (active).
The entry for `Cc1ccc(Cl)cc1NC(=O)CN1CCN(S(=O)(=O)N2CCOCC2)CC1` is “inactive”.
